NS1 inh: blocks influenza NS1 protein function. 270,000 compounds, 0.4% hits. AID 2326. Potency, µM (top dose mostly 46.1 µM), inactives show at the top dose activity, positive = more growth; also: potency is read from the fitted curve at half-maximal effect; actives are rising curves; nearly all actives have a fitted effect of over 50% in size
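Read-out: OD600 growth recovery of NS1-expressing budding yeast. Cells grown overnight at 30C in -URA glucose medium, washed, resuspended and diluted 1:100 in 2% galactose assay medium, pH 6.0. Same strain lacking NS1 served as positive control.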
Cruzain inh noDet: blocks cruzain activity in detergent-free assay; P25779; purified cruzain, Z-FR-AMC fluorescence, no detergent; Potency, µM, without a hit: max response, negative = inhibition, hits mostly inhibitors; 200,000 compounds, 2.3% hits; AID 1476; active = well fitted curve in the direction sought with a large enough effect; inconclusive = small, poorly fitted or top-dose-only effect, or another doubt; inactive = no such curve, though single readings can be large; an effect the other way counts as inactive or inconclusive;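 also: potency is read from the fitted curve at half-maximal effect; plate controls were enzyme without inhibitor for no effect and buffer without enzyme for full effect; nearly all actives have a fitted effect of over 40% in size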
Target sequence (P25779 123-467 limits assumed): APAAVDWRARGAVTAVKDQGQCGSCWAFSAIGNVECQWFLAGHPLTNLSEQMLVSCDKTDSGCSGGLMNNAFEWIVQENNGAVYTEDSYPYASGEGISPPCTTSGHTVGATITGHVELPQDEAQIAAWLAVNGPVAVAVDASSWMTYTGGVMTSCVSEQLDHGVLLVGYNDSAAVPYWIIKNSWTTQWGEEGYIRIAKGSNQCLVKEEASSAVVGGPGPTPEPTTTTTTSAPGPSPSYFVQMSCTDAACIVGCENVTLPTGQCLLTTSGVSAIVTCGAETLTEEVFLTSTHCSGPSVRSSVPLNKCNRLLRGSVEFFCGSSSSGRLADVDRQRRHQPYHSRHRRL
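Purified cruzain at 1.5 nM, pre-incubated 15 min with compound at room temperature in 100 mM sodium acetate pH 5.5, 5 mM DTT, 0.00005% Triton X-100. Reaction started with 2 uM Z-FR-AMC; AMC fluorescence increase over 60 s gives rate.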
Cruzain inh Det: cruzain (T. cruzi) inhibition with detergent; P25779; Potency, µM, for the others: max response, negative = inhibition, usual class: inhibitors; purified cruzain, Z-FR-AMC fluorescence, 0.01% Triton; 200,000 compounds, 0.43% hits; AID 1478; active = well fitted curve in the direction sought with a large enough effect; inconclusive = small, poorly fitted or top-dose-only effect, or another doubt; inactive = no such curve, though single readings can be large; an effect the other way counts as inactive or inconclusive;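 also: potency is read from the fitted curve at half-maximal effect; plate controls were neutral wells for no effect and buffer without enzyme for full effect; nearly all actives have a fitted effect of over 40% in size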
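Purified cruzain (1.5 nM final) was preincubated with compounds for 15 min at room temperature in 100 mM sodium acetate pH 5.5, 5 mM DTT, 0.01% Triton X-100. Reaction started with 2 uM Z-FR-AMC; AMC fluorescence change over 60 s gave activity.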
NS1 inh valid: validation of influenza NS1 protein function inhibitors; 1,400 tested, under 10 active; activity change, negative = inhibition, % at 32.9 µM; shares compounds with NS1 inh; influenza NS1 function cell assay, 15-point titration; also: 0% is about no effect
PR8 titer: influenza virus titer reduction, NS1 project | shares compounds with NS1 inh | MDCK infected influenza A/PR/8/34, virus titer TCID50; active compounds read low | virus titer (log TCID50), log10 TCID50 at 5 µM | 95 compounds, 30% hits; call rule not given here
* = called active by the depositor; ? = inconclusive; . = not tested or not shown; [ ] = remark or other dose. Many of the other results were omitted from the sample, so hits are more common in it than they were. Unless noted, calls follow the shape of the full dose curve.

SMILES	NS1 inh	Cruzain inh noDet	Cruzain inh Det	NS1 inh valid	others
O=C(c1ccco1)N1CCN(C2CC(=O)N(c3ccc(C(F)(F)F)cc3)C2=O)CC1 (stereo unspecified)	12%	.	.	.
Clc1ccc(-c2cn3ccccc3n2)cc1	-41%	.	.	.
Cc1ccc(C(=O)Nc2ccccc2C(=O)O)cc1S(=O)(=O)NC1CCCCC1	14µM*	.	.	30	PR8 titer=7.7
Cc1sc2nc(CSc3ccc([N+](=O)[O-])cc3)[nH]c(=O)c2c1C	11%	.	.	.
Cc1nn(Cc2cccc(C(=O)NN)c2)c(C)c1Cl	5%	.	.	.
CN(C)C(CNC(=O)c1ccc2ccccc2n1)c1ccccc1 (stereo unspecified)	3%	.	.	.
CC(Sc1nncn1-c1ccccc1)C(=O)Nc1cccc([N+](=O)[O-])c1 (stereo unspecified)	23%	-6%	-4%	.
Cc1cc(C(=O)Nc2nnc(-c3ccccc3)s2)no1	?	?	0%	?
Cc1cc2c3nonc3ccc2n1C	?	7%	0%	.
COCCn1c(=NC(=O)c2cc(-c3cccs3)nc3ccccc23)sc2cc(S(N)(=O)=O)ccc21	11µM*	-23%	-6%	26
CNC(=O)COC(=O)c1ccccc1NC(=O)c1ccco1	1%	.	.	.
COc1ccccc1/C=N/NC(=O)c1ccc(Cn2nc([N+](=O)[O-])cc2C)cc1	?	-11%	-6%	.
O=C(NC1CCCCC1)c1cc(-c2ccc(O)cc2)on1	3%	.	.	.
CC(C)OC(=O)/C(=C\C=C\c1ccccc1)NC(=O)c1ccccc1	?	-9%	-12%	-3
COc1ccc(NC(=O)CSc2nc3c(c(=O)n2-c2ccccc2OC)SCC3)cc1	-12%	-8%	-3%	.
COCCC(=O)N1CCC(Oc2ccc(C(=O)NCCCC3CCCC3)cc2)CC1	-21%	.	.	.
CC1(C)Cc2c(c(N3CCOCC3)nc3sc(-c4ccc(C(=O)O)o4)c(N)c23)CO1	?	?	-17%	12
COc1ccc(Br)cc1C1CC(=O)N2CN(Cc3ccccc3)CSC2=C1C#N (stereo unspecified)	11µM*	32µM*	?	-16
COc1cccc(NC(=O)CCc2nnc3n(Cc4ccccc4Cl)c(=O)c4ccccc4n23)c1	.	6%	1%	.
COCCOC(=O)C1=C(C)OC(N)=C(C#N)C1c1ccco1 (stereo unspecified)	11%	-5%	1%	.
COc1ccc(OC)c(N2C(N)=C(C#N)C(c3ccc(OC)c(O)c3)C3=C2CC(C)(C)CC3=O)c1 (stereo unspecified)	4%	.	.	.
O=C(c1ccc(Br)o1)N1CCN(Cc2ccc3c(c2)OCO3)CC1	-2%	12%	5%	.
Cc1cc(C=O)c(C)n1-c1sc2c(c1C(=O)O)CCCC2	17%	-2%	-3%	.
COc1cccc(-c2cc(=O)c3cc(NC(=O)c4ccccc4)ccc3[nH]2)c1	13%	?	-3%	.
COc1cccc(C2C=C(c3ccc(C)c(C)c3)Nc3nnnn32)c1OC (stereo unspecified)	.	-5%	0%	.
SMILES	NS1 inh	Cruzain inh noDet	Cruzain inh Det	NS1 inh valid	others
CC(=O)Nc1nc(-c2ccc3c(c2)CCN3S(C)(=O)=O)cs1	5%	.	.	.
COc1cccc(C2=NOC(C(=O)NCc3cccnc3)C2)c1 (stereo unspecified)	3%	.	.	.
Cc1ccc(O)c(NC(=S)NC(=O)C(C)C)c1	-3%	.	.	.
Cc1ccc(NC(=S)N2CCCC2)cc1C	0%	.	.	.
Cc1ccc(NC(=S)/N=C(\N)Nc2nc(C)c3ccccc3n2)cc1C	11µM*	?	-2%	-24
Cc1ccc(-c2nc(S(=O)(=O)c3ccccc3)c(N3CCN(c4ccccc4)CC3)o2)cc1	.	-9%	-1%	.
CCCCCCC(=O)OC1CC(C)(C)NC(C)(C)C1	.	-8%	-4%	.
CCOC(=O)CN1CC23C=CC(O2)C(C(=O)Nc2ccc(OC)cc2OC)C3C1=O (stereo unspecified)	3.2µM*	-8%	-2%	-2
O=C1CSC(=S)N1/N=C/c1cccnc1	1.1µM*	.	.	27
Cc1ccc(CN2CCNC(=O)C2CC(=O)NCC(F)(F)F)o1 (stereo unspecified)	3%	.	.	.
CN(C)CC[n+]1ccc(C(=O)c2ccccc2)cc1	9%	.	.	.
CC1CCN(S(=O)(=O)c2cc(C(=O)NCc3ccccc3)n(C)c2)CC1	.	1%	-5%	.
Cc1ccc(-n2c(=O)c3c(C)c(C)sc3n(Cc3ccc(F)cc3Cl)c2=O)cc1C	.	2%	-1%	.
Cc1ccc(-c2nc3cc(NC(=O)c4cc(Br)ccc4Cl)ccc3o2)cc1	.	-26%	-1%	.
COc1ccc(/C=N/NC(=O)CCc2c(C)n[nH]c2C)cc1OC	5.6µM*	-8%	5%	19
O=C(CN1C(=O)C2(SCC(=O)N2c2ccc(F)c(F)c2)c2ccccc21)Nc1ccccc1F (stereo unspecified)	.	-27%	-8%	.
COc1ccc(C2(CNC(=O)CCC(=O)O)CCCC2)cc1	13µM*	-5%	-1%	9
CC1(C)Cc2ccccc2/C(=C/C(=O)N2CCCCCC2)N1	7%	1%	4%	.
CC(C)C[C@H]1C(=O)N2CCCC2[C@]2(O)O[C@](NC(=O)[C@@H]3C=C4c5cccc6[nH]cc(c56)CC4N(C)C3)(C(C)C)C(=O)N12 (stereo partly specified)	30%	6%	-2%	.
Cc1cccc(S(=O)(=O)N2CCCc3ccccc32)c1	-9%	.	.	.
CCOC(=O)C1=C(CSc2nc3c(cc2C#N)CN(C)CC3)OC(N)=C(C#N)C1c1ccc(F)cc1 (stereo unspecified)	10µM*	-6%	-12%	29
CCNC(=O)COc1ccc(C=O)cc1OC	-1%	?	-3%	.
C[C@@H](C(=O)Cc1ccc2ccccc2c1)[C@@H]1C[C@@]1(C)[C@@H](NP(=O)(c1ccccc1)c1ccccc1)c1ccccc1	.	?	-4%	.
O=C(CN1CCN(Cc2ccccc2F)C1=O)NCCc1ccc(Cl)cc1	-10%	2%	2%	.
CC(C)(C)NC(=O)NC(=O)CN1CCN(c2cccc(Cl)c2)CC1	7.9µM*	.	.	-26	PR8 titer=8.3
FC(F)Oc1ccc(/C=N/c2c(-c3ccc(OC(F)F)cc3)nc3n2CCS3)cc1	13µM*	27%	-11%	-15
Cc1nc(S(=O)(=O)N2CCN(c3ccccc3F)CC2)cn1C	.	-5%	0%	.
CCC(OC(=O)c1nsc(Cl)c1Cl)C(=O)NCC1CCCO1 (stereo unspecified)	-8%	.	.	.

Compound activity from PubChem BioAssay.
